Measured values taken from PubChem BioAssay (NCATS).
Results filed as inconclusive are left out. Values without a mark were called inactive. Calls come from the whole dose curve; as a rule, active = well fitted inhibition curve with a large enough effect; inconclusive = small, poorly fitted or top-dose-only effect; inactive = flat fitted curve, though single readings scatter.

The compounds below were run against Calcium and integrin-binding protein 1 (Homo sapiens) (UniProt Q99828) (assay: Primary qHTS for Identification of Calcium Integrin Binding Protein 1 (CIB1) Competitor (AID 1508620;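 note: GST tagged CIB1 binding a fluorescein labelled alphaIIb integrin peptide tracer; top concentration of the series differs between compounds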)). Conditions: CIB1-GST / FITC-alphaIIb peptide fluorescence polarization; series mostly up to 114 µM; activity change, negative = inhibition: at the top concentration.
Method in brief: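 Fluorescence polarization competition: CIB1-GST (1 uM final) preincubated with compound 15 min at room temperature, then FITC-labeled alphaIIb peptide (100 nM final) added for another 15 min. Polarization read at Ex 480/Em 540.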
% is set by controls: 0 for no effect and ±100 for the full control effect.

Calcium and integrin-binding protein 1 (Homo sapiens), sequence (Q99828 whole entry, looked up): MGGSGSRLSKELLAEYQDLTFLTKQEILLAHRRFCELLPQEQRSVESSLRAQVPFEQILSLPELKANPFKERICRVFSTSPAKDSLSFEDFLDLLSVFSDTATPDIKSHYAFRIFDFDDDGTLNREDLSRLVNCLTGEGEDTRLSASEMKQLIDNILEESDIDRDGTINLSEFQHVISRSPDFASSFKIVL

SMILES | activity change, negative = inhibition
C=C1CCCC2(C)CCC(C(C)(C)OC3OC(C)C(O)C(O)C3OC(=O)/C(C)=C\C)CC12 (centres undefined) | -15.8% [at 57.7 µM]
C=C(C)C(=O)O[C@H]1[C@H]2C(=C)C(=O)O[C@@H]2C[C@@H](C)[C@@H]2O[C@@H]2C(=O)[C@](C)(O)[C@@H]1OC(=O)C(=C)C | -4.45% [at 57.7 µM]
COC(=O)C1=COC(O[C@@H]2O[C@H](CO[C@@H]3O[C@H](COC(=O)/C=C\c4ccc(O)cc4)[C@@H](O)[C@H](O)[C@H]3O)[C@@H](O)[C@H](O)[C@H]2O)C2C(CO)=CCC12 (some centres undefined) | -2.17% [at 30.2 µM]
CC(C)n1cnc2c(-c3cnc(N)nc3)nc(N3CCOCC3)nc21 | 1.52% [at 57.7 µM]
CC(C)NC(=O)N1CC[C@H](N=C2Nc3cc(F)ccc3N(CC(F)F)c3ccc(Cl)cc32)C1 | 4.5% [at 30.2 µM]
CC(C)S(=O)(=O)c1ccc2nccc(Nc3ccc4scnc4c3)c2c1 | 1.03%
O=C(/C=C/c1ccccc1O)O[C@@H]1O[C@H](CO)[C@@H](O)[C@H](O)[C@H]1O | 4.83% [at 57.7 µM]
COc1c(C(C)C)c(O)c(O)c2c1C(OC)[C@H]1OC(=O)[C@@]23CCCC(C)(C)[C@H]13 (some centres undefined) | -2.5% [at 57.7 µM]
CCn1c(-c2nonc2N)nc2c(C#CC(C)(C)O)ncc(OCC3CCCNC3)c21 (centres undefined) | -0.0601%
O=S(=O)(Cc1ccccc1)Nc1ccc(-c2ccc3c(cnn3-c3ccc(F)cc3)c2)c(C(F)(F)F)c1 | 6.31%
COc1cc(-c2cn(C3CCc4c(F)cccc4N(CC(F)(F)F)C3=O)nn2)ccc1-n1cnc(C)c1 (centres undefined) | 3.78%
Cc1cc(-c2cnc(N)c3c(-c4ccc5scnc5c4)csc23)n(C)n1 | 2.28%
CC(=O)OC/C(=C/C(=O)O)CC[C@@H]1C(C=O)=CC[C@@H]2C(C)(C)CCC[C@@]12C | -2.47% [at 57.7 µM]
Cc1cc(NC(=O)NCCN2CCC(O)(Cc3ccccc3)CC2)c2ccccc2n1 | 6.49%
CC(C)c1ccc(NC(=O)c2cccs2)c(-c2nc3ccccc3[nH]c2=O)c1 | -4.28%
CCN1CCN(Cc2ccc(NC(=O)c3ccc(C)c(Oc4ncnc5[nH]c(C)cc45)c3)cc2C(F)(F)F)CC1 | -12%
COc1cccc(-c2cn(-c3ccc(CCN4CCC(O)CC4)cc3)c3ncnc(N)c23)c1 | 1.22%
Cc1cc2c(F)c(Oc3ncnn4cc(OCC(C)OC(=O)C(C)N)c(C)c34)ccc2[nH]1 (centres undefined) | -10.4%
COc1ccc2[nH]c(=O)c3c(c2c1)OC(C)(C)C=C3 | -5.4%
NS(=O)(=O)Nc1ncnc(OCCOc2ncc(Br)cn2)c1-c1ccc(Br)cc1 | -6.19%
COc1cc2c(NC3CCN(C(C)C)CC3)nc(N3CCC(F)(F)CC3)nc2cc1OCCCN1CCCC1 | 0.048%
C/C=C(\C)C(=O)OC1C=C(C)CC(OC(=O)c2ccc(O)cc2)C2C1(C)CCC2(O)C(C)C (centres undefined) | 5.37% [at 57.7 µM]
CCc1ccccc1OC[C@@H](O)CN[C@H]1CCCc2ccccc21 | 1.43%
Cc1cc(N2CCOCC2)ccc1Nc1nc(NC2CCCCC2)c2[nH]cnc2n1 | -0.688%
CCC/C=C/C=C/C1CC(O)C2(O)C(=O)OCC12 (centres undefined) | 1.52%
CC(/C=C/C(=O)NO)=C\[C@@H](C)C(=O)c1ccc(N(C)C)cc1 | -2.94%
CC12CCC(OC3OC(CO)C(O)C(O)C3OC3OC(CO)C(O)C(O)C3O)CC1CCC1C2CCC2(C)/C(=C3/COC(=O)C3)CCC12O (centres undefined) | -0.898% [at 30.2 µM]
COc1cc(C[C@H]2C(=O)OC[C@@H]2Cc2ccc(OC)c(OC)c2)ccc1O | -5.5% [at 57.7 µM]
CNc1nc(NCc2ccc(NS(C)(=O)=O)cc2Cl)cc(-c2ccccn2)n1 | -0.61%
